Source: the supplement of paper PMC12582362
Structures can show the parent of a compound that is named as a salt. Hit rate of the full screen: of about 1,500 compounds, about 30 (2%) showed activity. The entries come from a sample that favours actives as a whole. A number with no mark means an inactive call.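 Rule for the calls: active = robust z-score below -2; a few such results were not called.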

system: optoTopBP1 Flp-In 293 T-REx (HEK293) cells; assay: light-induced TopBP1 condensate (nuclear foci) count, plate-normalised robust z-score vs non-control wells; higher = more TopBP1 condensates (negative = condensation inhibitor), active = hit call of the paper; conditions: 10 µM; incubation time 2 h

| Compound | light-induced TopBP1 condensate (z-score) |
| --- | --- |
| N=c1ccn2c(n1)O[C@H]1[C@H](O)[C@@H](CO)O[C@H]12 [Ancitabine hydrochloride] | -2.02 (active) |
| COC(=O)C1=C(C)NC(C)=C(C(=O)O[C@H]2CCN(Cc3ccccc3)C2)[C@H]1c1cccc([N+](=O)[O-])c1 [Barnidipine Hydrochloride] | -1.06 |
| CC[N+](C)(CC)CCC[n+]1c(-c2ccccc2)c2cc(N)ccc2c2ccc(N)cc21 [Propidium iodide] | -3.58 (active) |
| CC(=O)O[C@H]1C[C@@H]2CC[C@@H]3[C@H](CC[C@@]4(C)[C@H]3C[C@H]([N+]3(C)CCCCC3)[C@@H]4OC(C)=O)[C@@]2(C)C[C@@H]1N1CCCCC1 [Vecuronium bromide] | 0.392 |
| Nc1ccn([C@@H]2O[C@H](CO)[C@@H](O)C2(F)F)c(=O)n1 [Gemcitabine] | -2.33 (active) |
| C=C1C[C@H]2[C@@H]3C=C(C)C4=CC(=O)CC[C@]4(C)[C@H]3CC[C@]2(C)[C@@]1(OC(C)=O)C(C)=O [Melengestrol acetate] | -0.246 |
| CCCOc1ccc2[nH]c(NC(=O)OC)nc2c1 [Oxibendazol] | -3.01 (active) |
| CC[C@@H]([C@H](C)O)n1ncn(-c2ccc(N3CCN(c4ccc(OC[C@@H]5CO[C@@](Cn6cncn6)(c6ccc(F)cc6F)C5)cc4)CC3)cc2)c1=O [Posaconazole] | -2.52 (active) |
| COCC(=O)O[C@]1(CCN(C)CCCc2nc3ccccc3[nH]2)CCc2cc(F)ccc2[C@@H]1C(C)C [Mibefradil] | -2.07 (active) |
| CCOC(=O)[C@H](CCc1ccccc1)N[C@@H](C)C(=O)N(CC(=O)O)C1Cc2ccccc2C1 [Delapril Hydrochloride] | 0.988 |
| C[C@@H]1C[C@H]2[C@@H]3C[C@H](F)C4=CC(=O)C=C[C@]4(C)[C@@]3(F)[C@@H](O)C[C@]2(C)[C@@]1(O)C(=O)COC(=O)C(C)(C)C [Flumethasone pivalate] | -0.352 |
| Cc1c(Cl)cccc1Nc1ccccc1C(=O)O [Tolfenamic acid] | -0.245 |
| OC(c1cc(C(F)(F)F)nc2c(C(F)(F)F)cccc12)C1CCCCN1 (stereo unspecified) [Mefloquine hydrochloride] | -1.69 |
| Cc1cc2nc3ccc(N(C)C)cc3[s+]c2cc1N [Tolonium chloride] | -9.72 (active) |
| O=C(Oc1cccc2cccnc12)c1ccccc1 [Benzoxiquine] | -0.428 |
| CCCC(=O)N1CCCN(c2nc(N)c3cc(OC)c(OC)cc3n2)CC1 [Bunazosin hydrochloride] | 0.537 |
| CCCCC1=NC2(CCCC2)C(=O)N1Cc1ccc(-c2ccccc2-c2nnn[nH]2)cc1 [Irbesartan] | -0.971 |
| COc1ccccc1Oc1c(NS(=O)(=O)c2ccc(C(C)(C)C)cc2)nc(-c2ncccn2)nc1OCCO [Bosentan] | 0.343 |

| Compound | light-induced TopBP1 condensate (z-score) |
| --- | --- |
| CN(C)CC/C=C1/c2ccccc2COc2ccc(CC(=O)O)cc21 [Olopatadine hydrochloride] | 0.52 |
| CO[C@H]1/C=C/O[C@@]2(C)Oc3c(C)c(O)c4c(c3C2=O)C2=NC3(CCN(CC(C)C)CC3)NC2=C(NC(=O)/C(C)=C\C=C\[C@H](C)[C@H](O)[C@@H](C)[C@@H](O)[C@@H](C)[C@H](OC(C)=O)[C@@H]1C)C4=O [Rifabutin] | -0.0256 |
| CC(C)c1nc(CN(C)C(=O)N[C@H](C(=O)N[C@@H](Cc2ccccc2)C[C@H](O)[C@H](Cc2ccccc2)NC(=O)OCc2cncs2)C(C)C)cs1 [Ritonavir] | -1.47 |
| CN1CCC(OC(c2ccccc2)c2ccccc2)CC1 [Diphenylpyraline hydrochloride] | -0.243 |
| CC(=O)Oc1cccc2c1C(=O)c1c(OC(C)=O)cc(C(=O)O)cc1C2=O [Diacerein] | -1.09 |
| CC[C@]12CCCN3CCc4c(n(c5ccccc45)[C@@](O)(C(=O)OC)C1)[C@@H]32 [Vincamine] | -0.735 |
| CCc1c2c(nc3ccc(OC(=O)N4CCC(N5CCCCC5)CC4)cc13)-c1cc3c(c(=O)n1C2)COC(=O)[C@]3(O)CC [Irinotecan hydrochloride trihydrate] | 1.07 |
| Cn1ccnc1S [Methimazole] | -0.456 |
| CCOc1ccccc1C(N)=O [Ethenzamide] | -0.0402 |
| CCN(CCO)CCCC(C)Nc1ccnc2cc(Cl)ccc12 (stereo unspecified) [Hydroxychloroquine sulfate] | -1.68 |
| CC=CC(=O)N(CC)c1ccccc1C [Crotamiton] | -1.09 |
| COc1cccc(CCc2ccccc2OCC(CN(C)C)OC(=O)CCC(=O)O)c1 (stereo unspecified) [Sarpogrelate hydrochloride] | 0.789 |
| CC[C@H]1OC(=O)[C@H](C)[C@@H](O[C@H]2C[C@@](C)(OC)[C@@H](O)[C@H](C)O2)[C@H](C)[C@@H](O[C@@H]2O[C@H](C)C[C@H](N(C)C)[C@H]2O)[C@](C)(O)C[C@@H](C)/C(=N\OCOCCOC)[C@H](C)[C@@H](O)[C@]1(C)O [Roxithromycin] | 0.222 |
| CN[C@@H]1[C@H](O[C@H]2[C@H](O[C@H]3[C@H](O)[C@@H](O)[C@H](N=C(N)N)[C@@H](O)[C@@H]3N=C(N)N)O[C@@H](C)[C@]2(O)C=O)O[C@@H](CO)[C@H](O)[C@H]1O [Streptomycin sulfate] | -0.213 |
| COc1cc(/C=C/C(=O)N2CCN(CC(=O)N3CCCC3)CC2)cc(OC)c1OC [Cinepazide maleate] | -0.187 |
| CC(C)(CO)[C@@H](O)C(=O)NCCC(=O)NCCSSCCNC(=O)CCNC(=O)[C@H](O)C(C)(C)CO [Pantethine] | 0.505 |
| NC[C@@H]1O[C@@H](O[C@H]2[C@H](O)[C@@H](O[C@H]3O[C@H](CO)[C@@H](O)[C@H](N)[C@H]3O)[C@H](N)C[C@@H]2N)[C@@H](O)[C@H](O)[C@H]1O [Kanamycin A sulfate] | 0.0568 |
| N[C@@H](CCC(=O)N[C@@H](CS)C(=O)NCC(=O)O)C(=O)O [Glutathione] | 1.35 |
